# Source: PubChem
# A selection: hits, their analogues and other compounds. The true share with any hit is near 3.4%.
# MEKK2wt PB1 HTS: raises or lowers MEK5 binding to wildtype human MEKK2 PB1 domain | Q9Y2U5 | bead flow cytometry, Alexa488-MEK5 binding to MEKK2 WT; actives lie on both sides | binding response (% of control), % at 10 µM | 290,000 tested, 1.1% active | AID 1531; in the data active means binding response below about 67% or above about 130%
# MEKK2 mut-MEK5: signal of MEK5 binding to mutant human MEKK2 PB1 domain; 290,000 tested, 0.35% active; percent response, % at 10 µM; bead flow cytometry, Alexa488-MEK5 binding to MEKK2 mutant; in the data active means percent response above about 24%, passing the limit was not always enough
# NTR1 ag: NTR1 (human) agonism; P30989; NTR1-U2OS beta-arrestin-GFP spot imaging, agonist mode; activation, % at 20 µM; 330,000 tested, 0.17% active; AID 493036;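 active means activation at or above 40% of the spot to cytoplasm intensity ratio, with at least 20 cells analyzed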;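 further: 0% = DMSO without peptide and 100% = 100 nM NTR1 peptide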
# Target sequence (P30989 whole entry, looked up): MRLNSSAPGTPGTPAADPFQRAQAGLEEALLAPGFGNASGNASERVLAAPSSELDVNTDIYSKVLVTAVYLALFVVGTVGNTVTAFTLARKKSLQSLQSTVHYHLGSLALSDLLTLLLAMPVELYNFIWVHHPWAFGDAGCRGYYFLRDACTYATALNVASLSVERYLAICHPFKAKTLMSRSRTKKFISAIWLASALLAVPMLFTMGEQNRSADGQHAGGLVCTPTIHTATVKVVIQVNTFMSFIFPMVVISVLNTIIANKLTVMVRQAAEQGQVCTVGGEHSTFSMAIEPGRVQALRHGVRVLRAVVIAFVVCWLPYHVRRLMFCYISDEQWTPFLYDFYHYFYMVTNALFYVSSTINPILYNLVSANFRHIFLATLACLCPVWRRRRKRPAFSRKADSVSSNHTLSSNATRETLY
# MEKK3 PB1 HTS: MEKK3-MEK5 PB1 interaction, increase or decrease | AID 1529 | 290,000 tested, 1.4% active | bead-based flow cytometry, Alexa488-MEK5 binding to MEKK3; actives lie on both sides; 0 = blocked by unlabeled MEK5, 100 = vehicle | Q99759 | binding response (% of control), % at 10 µM;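 active means binding response more than 3 SD above or below the average of its plate-row segment, actives on both sides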;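 further: Alexa488 bead fluorescence after subtracting the streptavidin-only scavenger bead signal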
# ANO1 activ: activates or potentiates the mouse TMEM16A chloride channel. HEK293 TMEM16A/YFP-H148Q/I152L, iodide quench fluorescence; stronger effect = lower value. B-score at 10 µM. 340,000 tested, 0.3% active. Q8BHY3;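 active means fluorescence-ratio B-score plate-corrected deviation score at least 3 library SD below zero, with starting fluorescence score within 5 deviations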;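 further: channel opened by trigger with iodide after compound preincubation; score built on the fluorescence ratio of max minus min over baseline; more negative score means more quench and so TMEM16A activation or potentiation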
# ANO1 block: mouse TMEM16A channel inhibition, primary screen; Q8BHY3; HEK293 TMEM16A/YFP iodide influx fluorescence, ionomycin; normalized B-score (activity score, 25-100; higher = stronger inhibition) at 10 µM; 310,000 tested, 1.2% active;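 active means ratio plate-corrected score three or more library SD toward inhibition, starting fluorescence score within five deviations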;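 further: score derived from kinetic fluorescence span divided by baseline fluorescence per well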
# Starred values were filed as active, the others as inactive; i = inactive; x = not tested or not shown; ! = repeats disagree; [ ] = another dose, or the depositor's remark.
SMILES,MEKK2wt PB1 HTS,MEKK2 mut-MEK5,NTR1 ag,MEKK3 PB1 HTS,ANO1 activ,ANO1 block
N#Cc1c(Cl)nsc1NC(=O)c1ccccc1,101.0,3.0,0.5,103.0,i,100*
CSc1nc2sc3c(c2c(=O)n1C)CCCC3,88.0,-2.0,0.3,87.0,i,i
O=C(Nc1ccc(C2=NCCN2)cc1)c1ccc(C(=O)Nc2ccc(C3=NCCN3)cc2)c(Cl)c1,149.0*,31.0*,0.9,72.0*[inhibitor],i,i
COc1ccc(-c2csc(/C(C#N)=C\c3ccc(O)c([N+](=O)[O-])c3)n2)cc1OC,89.0,-5.0,13.0,104.0,i,100*
Fc1ccc(-n2[nH]nnc2=S)cc1N1CCCC1,101.0,4.0,-0.5,102.0,i,i
NNC(=O)c1cc2c(s1)-c1cc(Cl)ccc1SC2,99.0,3.0,0.3,102.0,i,i
CCOC(=O)C1CCCN(c2nc(C)nc3c2oc2ccccc23)C1 (centres undefined),97.0,-1.0,13.7,94.0,i,25*
CC(CCC(C)C(C)(C)C)[C@@H]1CC[C@H]2C3C[C@H](OS(O)(=S)=S)[C@H]4C[C@H](OS(O)(=S)=S)[C@@H](OS(O)(=S)=S)C[C@]4(C)[C@H]3CC[C@]12C (some centres undefined) (tested in a mixture with another compound),x,x,2.6,x,-11.4*,x
NC(N)=N/N=C/c1ccc(OCc2ccccc2)c(OCc2ccccc2)c1,302.0*,116.0*,11.6,89.0,i,i
Cn1c(N)c(C(=O)CSc2nnc(Cc3cccs3)n2C2CC2)c(=O)n(C)c1=O,x,x,3.8,x,i,x
CCCCN1C=CC(=C2C(=O)c3ccccc3C2=O)C=C1,91.0,-6.0,0.6,96.0,i,i
CC(Oc1ccc(C(C)(C)C)cc1)c1ccnc2nc(/N=C/N(C)C)nn12 (centres undefined),111.0,6.0,2.8,104.0,i,25*
Cc1nnc(NC(=O)CSc2nnc(CC(=O)Nc3ccccc3C)n2C)s1,92.0,-6.0,0.0,97.0,i,i
Nc1ccc(OCc2ccco2)cc1,102.0,2.0,0.7,102.0,i,i
O=C(Nn1cnc2ccccc2c1=O)c1ccc(Cl)c([N+](=O)[O-])c1,109.0,10.0,0.6,107.0,i,i
CC[C@H](C)[C@@H](C(=O)NCCCCCCCCCCC(=O)N1CCN(C(=O)OC(C)(C)C)CC1)n1cc(CCCCCNC(=O)OC(C)(C)C)nn1,x,x,1.3,x,i,25*
COc1ccc(C/C(O)=C(\C#N)c2nc3ccccc3s2)cc1,94.0,-2.0,2.5,94.0,i,100*
c1ccc(CC2CCN(c3nnnn3-c3ccccc3)CC2)cc1,x,x,2.5,x,i,100*
N/C(=N/O)c1ccccc1N1CCC(Cc2ccccc2)CC1,86.0,-8.0,7.5,76.0,i,25*
CC1CCCN(C(=O)COC(=O)Cc2ccc(Cl)cc2)C1 (centres undefined),109.0,10.0,-0.2,106.0,i,i
CCOC(=O)C1=CC[C@@H](c2ccccc2Cl)N(S(=O)(=O)c2ccc(C)cc2)[C@H]1C(=O)OCC,x,x,1.3,x,i,x
CCOC(=O)Cc1csc(NC(=S)NC(=O)C(C)(C)C)n1,107.0,1.0,1.7,134.0*,i,i
O=c1[nH]c(=S)[nH]c(O)c1N=Nc1ccc(-c2ccccc2)cc1[N+](=O)[O-],-4.0*,3.0,x,96.0,x,x
CCCn1c(SCC(=O)O)nc2ccccc21,114.0,7.0,0.9,110.0,i,i
CC(C)(C)OC(=O)CC[C@@H](C(=O)NCCCCCCCCCCC(=O)N1CCN(C(=O)OC(C)(C)C)CC1)n1cc(CCCCCNC(=O)OC(C)(C)C)nn1,x,x,-0.4,x,i,i
SMILES,MEKK2wt PB1 HTS,MEKK2 mut-MEK5,NTR1 ag,MEKK3 PB1 HTS,ANO1 activ,ANO1 block
CCOc1cc(CNS(=O)(=O)c2ccc3c(c2)CC(=O)N3C)cc(OCC)c1OCC,99.0,5.0,2.0,100.0,-5.2*,i
CCc1ccc(NC(=O)c2ccc3c(=O)n4c(nc3c2)CCCCC4)cc1,97.0,2.0,10.5,99.0,i,i
CCN1C(=O)[C@@H]2[C@@H](c3ccc(-c4ccc5c(c4)OCO5)c(OC)c3)N3CCC[C@@]3(C(=O)OC)[C@@H]2C1=O,x,x,-0.6,x,i,i
COc1ccc(NC(=S)N(CCCN2CCCC2)Cc2cccn2Cc2ccc(Cl)cc2)cc1Cl,293.0*,161.0*,17.8,115.0,i,i
Cc1ccccc1-c1ncc(CN2CCC(CO)(CCCc3ccccc3)CC2)cn1,130.0,27.0,-1.1,108.0,i,i
Nc1nc(CSCc2ccccc2)nc(N2CCOCC2)n1,108.0,5.0,-0.7,105.0,-15.2*,i
C=CCN1C(=O)/C(=C/c2ccsc2)SC1=S,101.0,3.0,1.8,102.0,i,i
CCCN1CCc2c(sc(NC(=S)NC(=O)c3ccccc3)c2C#N)C1,0.0*,8.0,-0.7,95.0,-5.41*,i
CN(Cc1ccccc1)C(=O)CSc1nc2c(c(C(F)(F)F)n1)CCc1ccccc1-2,94.0,-1.0,3.7,96.0,i,25*
O=C(NC1CCS(=O)(=O)C1)c1ccc2c(c1)OCO2 (centres undefined),x,x,1.6,x,i,i
CN(C)CCN1C(=O)c2oc3ccccc3c(=O)c2C1c1cccc(Br)c1 (centres undefined),97.0,-6.0,0.2,87.0,i,i
